Records with an inconclusive call do not appear. The source made the active and inactive calls. Calls come from the whole dose curve; as a rule, active = well fitted inhibition curve with a large enough effect in the signal ratio in the repeat runs (not every such curve was filed as active); inconclusive = weak or mixed curves, or effect the other way; inactive = no such curve, though single readings can be large or run the other way; the % refers to the signal ratio.
Each molecule was assayed against Vitamin D3 receptor (Homo sapiens) (UniProt P11473) (assay: qHTS assay to identify small molecule antagonists of the vitamin D receptor (VDR) signaling pathway (AID 743223)). Settings: VDR-UAS-bla HEK293T, beta-lactamase FRET ratio, 16 h; series mostly up to 61 µM.
Description: U.S. Tox21 Program National Center for Advancing Translational Sciences [NCATS] NIH Chemical Genomics Center [NCGC] U.S. Environmental Protection Agency [EPA] National Institutes of Environmental Health Sciences [NIEHS] National Toxicology Program [NTP] U.S. Food and Drug Administration [FDA] Tox21 Assay Overview: The vitamin D receptor (VDR), a member of nuclear hormone receptor superfamily, plays a critical role in calcium homeostasis and bone metabolism. It is also involved in cell differentiation and growth, and thrombogenicity.
Tox21 Assay Protocol Summary: VDR-bla cells were dispensed at 2,000 cells/5 uL of assay medium per well into black wall/clear-bottom 1536-well plates using a Multidrop Combi (Thermo Fisher Scientific, Waltham, MA) dispenser. After the assay plates were incubated at a 37C and 5% CO2 for 4 h, 23 nL of compounds dissolved in DMSO, positive controls or DMSO only was transferred to the assay plate by a Pintool station (Kalypsys, San Diego, CA), followed by addition of 1 uL of 1alpha, 25-Dihydroxy Vitamin D3 (3 nM, final concentration in the wells) using a Bioraptr Flying Reagent Dispenser (FRD) workstation (Beckman Coulter, Indianapolis, IN). The plates were incubated at 37C and 5% CO2 for 16 h, and then 1 uL of LiveBLAzerTM B/G FRET substrate was added using a Bioraptr FRD. The plates were incubated at room temperature for 2 h and fluorescence intensity was measured by an Envision plate reader (PerkinElmer, Shelton, CT).

Vitamin D3 receptor (Homo sapiens), sequence (P11473 whole entry, looked up): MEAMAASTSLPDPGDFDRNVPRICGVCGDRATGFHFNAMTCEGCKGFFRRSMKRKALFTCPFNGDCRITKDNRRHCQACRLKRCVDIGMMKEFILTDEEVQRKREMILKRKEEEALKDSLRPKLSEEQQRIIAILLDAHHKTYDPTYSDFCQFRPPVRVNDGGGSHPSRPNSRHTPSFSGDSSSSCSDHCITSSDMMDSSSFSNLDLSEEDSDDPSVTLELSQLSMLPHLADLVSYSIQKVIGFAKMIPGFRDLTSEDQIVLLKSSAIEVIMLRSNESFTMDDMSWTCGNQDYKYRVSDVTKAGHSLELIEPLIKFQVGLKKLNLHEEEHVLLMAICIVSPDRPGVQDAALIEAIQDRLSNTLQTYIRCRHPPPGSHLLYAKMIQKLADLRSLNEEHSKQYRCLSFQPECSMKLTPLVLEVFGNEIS

SMILES | outcome
Nc1cc(C(=O)O)ccc1Cl | inactive
CN(C)CCCNCCC#N | inactive
CC(C)COC(=O)COc1ccc(Cl)cc1Cl | inactive
CCCCCCCC[Si](OCC)(OCC)OCC | inactive
CCCCC(CC)COC(=O)c1ccccc1 (stereo not given) | inactive
CO[Si](CCCCl)(OC)OC | inactive
CC(C)COC(=O)/C=C/c1ccccc1 | inactive
CN(C)CCOCCN(C)CCO | inactive
CC(C)C(=O)Nc1cccc(C(F)(F)F)c1 | inactive
CCS(=O)(=O)CCn1c([N+](=O)[O-])cnc1C | inactive
CCCCCCCCC(=O)OCC | inactive
CCC(=O)OCCC(C)CCC=C(C)C (stereo not given) | inactive
CNC(=O)NC | inactive
CC(=O)OC(C)(C)Cc1ccccc1 | inactive
O=S1(=O)CCCC1 | inactive
CC(C)CCO | inactive
CCCC(C)CC (stereo not given) | inactive
C=CCOCC(O)CCl (stereo not given) | inactive
C=C(C)C(=O)OC1CC(C)CC(C)(C)C1 (stereo not given) | inactive
Nc1cc(Cl)cc(S(=O)(=O)O)c1O | inactive

SMILES | outcome
CC(=O)Nc1ccc(C)cc1 | inactive
CC(=O)N1CCN(c2ccc(O)cc2)CC1 | inactive
C1=C\CC/C=C\CC/1 | inactive
NC(Cc1c[nH]c2ccccc12)C(=O)O (stereo not given) | inactive
COC(/C=C(\C)CCC=C(C)C)OC | inactive
CC(C)CCC(=O)CCC(C)C | inactive
CCC1Nc2cc(Cl)c(S(N)(=O)=O)cc2S(=O)(=O)N1 (stereo not given) | inactive
C[CH2][Ge]([Cl])([CH2]C)[CH2]C | inactive
Cc1nc2n(c(=O)c1CCN1CCC(C(=O)c3ccc(F)cc3)CC1)CCS2 | inactive
CC(=O)OCC(=O)[C@@]1(O)[C@H](OC(C)=O)C[C@H]2[C@@H]3CCC4=CC(=O)C=C[C@]4(C)[C@@]3(F)[C@@H](O)C[C@@]21C | inactive
CCCCOC(=O)[C@@H](C)Oc1ccc(Oc2ccc(C(F)(F)F)cn2)cc1 | inactive
CCCCC(=O)N(C)C | inactive
C[N+](C)(C)CC(O)CCl (stereo not given) | inactive
CC(C)=CC(C)(C)C | inactive
C=C[C@@H](C)CCC=C(C)C | inactive
O=C(CN1CCN(Cc2ccc3c(c2)OCO3)CC1)N1c2ccccc2Sc2ccccc21 | inactive
C=CCOCC(CO)(COCC=C)COCC=C | inactive
CCCCCCCCCOCC1CO1 (stereo not given) | inactive
O=C1NC2NC(=O)NC2N1 (stereo not given) | inactive
COc1ccc(OC)c(NC(=O)CC(C)=O)c1 | inactive
